Among the data in PubChem BioAssay AID873 (PCMD, 2007) are inhibition values, retold here.

About 1,300 (0.62%) of roughly 210,000 compounds were called active. Shown is part of a subset that was picked to be rich in actives. A number with no mark means an inactive call.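 Rule for the calls: active = inhibition of 40% or more; inactive = the rest.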

The target of the assay is Kallikrein-5 (Homo sapiens) (UniProt Q9Y337). In words: human KLK5 protease inhibitors, primary screen, biochemical, 1536-well (AID 873).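 Note: 0% = enzyme controls without compound and 100% = no-enzyme blanks.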 Conditions: recombinant hK5, fluorogenic AMC substrate cleavage; at 5 µM; active compounds read high.
Kallikrein-5 (Homo sapiens), sequence (Q9Y337 67-293 limits assumed): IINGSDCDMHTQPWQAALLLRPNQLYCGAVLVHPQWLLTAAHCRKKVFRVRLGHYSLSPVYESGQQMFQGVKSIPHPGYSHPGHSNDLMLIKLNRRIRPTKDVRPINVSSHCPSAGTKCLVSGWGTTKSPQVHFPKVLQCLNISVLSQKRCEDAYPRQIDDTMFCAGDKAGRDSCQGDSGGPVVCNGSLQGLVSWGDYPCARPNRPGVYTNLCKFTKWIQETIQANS
Broadly, the inhibition is the change of the read-out against control, counted positive when it falls. Regarding `Clc1ccc(-c2cc(-c3ccccn3)on2)c(Cl)c1`, the inhibition is -3.93%. For `Cc1ccc(-c2csc(-c3cc(C)on3)n2)cc1`, the inhibition is 44.8% (active). On to `NC(=O)Cc1ccc2sc(-c3ccccc3)nc2c1`, for which the inhibition was 29.8%. For `O=C(Nc1ncccn1)c1cccs1`, the inhibition is -0.12%.

Turning to `CC(=O)c1cccc(NC(=O)c2ccncc2)c1`, the inhibition is 2.01%.

Regarding `COc1ccc(C(=O)Nc2cccc(S(C)(=O)=O)c2)cc1`, the inhibition was 9.53%. On to `C=CCN(C(=O)Nc1ccc2oc(C)nc2c1)c1ccccc1`, for which the inhibition was -6.89%. The figure for `COc1cccc2c(O)cc(=O)n(C)c12` is -13.9%.

As to `C(=C\c1ccccc1)/CSc1nnc(-c2cccnc2)n1Cc1ccco1`, the inhibition was 59.8% (active). Consider `O=C(Nc1ccc(Cl)cc1)Nc1ccc(Oc2cccnc2)nc1`, for which the inhibition is 62.9% (active). The figure for `COc1ccc(NC(=O)C2=NNC(=O)CC2)cc1S(=O)(=O)N1CCCCC1` is -2.9%; for `O=C(Cn1c[n+](CC(=O)c2ccc([N+](=O)[O-])cc2)cn1)c1ccc([N+](=O)[O-])cc1` it is -1.7%; for `COC(=O)CNc1nc(Cl)nc(N2CCC(C)CC2)n1` it is -2.61%. The figure for `O=C(O)Cc1ccc(-c2ccccc2)cc1` is -3.86%; for `CC(C)C(c1nnnn1C(C)(C)C)N1CCN(Cc2cccnc2)CC1` (stereo not given) it is 4.44%; for `COc1ccc(-c2noc(CSc3ccc(C)cc3)n2)cc1` it is 55.4% (active). As for `CCOCCCNCc1ccc(OCc2ccc(F)cc2)c(OC)c1`, the inhibition was -4.94%.

On to `Cc1ccc(Nc2c3c(nc4ccccc24)CCC3)cc1`, for which the inhibition is -1.22%. For `CC(C)N(C(=O)c1ccc(-c2ccccc2F)cc1)C(C)C`, the inhibition is 52.5% (active). Take `O=c1c2c3c(sc2n(CCN2CCCC2)c(=O)n1Cc1ccccc1)CCCCC3`: the inhibition was 8.67%. Turning to `CCOc1ccccc1NC(=O)CCN1CCN(S(=O)(=O)c2ccc(OC)cc2)CC1`, the inhibition was 0.91%. As to `CC(C)CCN1NC2(CCC(C)CC2)NC1=S` (stereo not given), the inhibition was 0.13%. The figure for `COc1cc(OC)cc(/C(N)=N/O)c1` is -2.69%; for `NC(=O)Cc1ccc2c(c1)[nH]c1ccccc12` it is 49.5% (active).

Turning to `CC(=O)c1ccc2c(c1)OCCOCCOc1ccc(C(C)=O)cc1OCCOCCO2`, the inhibition is -1.51%. Regarding `COC(=O)c1sccc1NC(=O)CC1C(=O)NCCN1C(=O)Nc1ccc(F)cc1F` (stereo not given), the inhibition was -1.42%.

`COCCNc1nc(-c2ccccc2)nc2c1oc1ccccc12`: the inhibition is 1.99%. The figure for `CSc1nc(-c2ccco2)nn1C(=O)c1ccccc1Cl` is 52.2% (active); for `CC(=O)c1sc2nc(SCC(=O)N3CCCCC3)[nH]c(=O)c2c1C` it is -8.76%. The figure for `CS(=O)(=O)c1ccc(Cl)c(NC(=O)Nc2ccccc2)c1` is 15.8%; for `Cc1nc(N)[nH]c(=O)c1Oc1cccc(C(F)(F)F)c1` it is -0.74%; for `O=S(=O)(NCc1ccco1)c1cnc(Cl)c(Cl)c1` it is 18.9%.

As for `C=CCNC(=O)c1ccc2c3n(nc2c1)-c1ccc(C)cc1CO3`, the inhibition is 2.58%.

Regarding `Cc1ccc(Oc2cnn(-c3ccccc3)c(=O)c2Br)cc1`, the inhibition was -20.9%. The figure for `C=CCOC(=O)C1=C(C)N=C2SCCC(=O)N2C1/C=C/c1ccccc1OC` (stereo not given) is 1.43%. The figure for `COc1cc(C(=O)N2C(=O)c3cccc(N)c3C2=O)cc(OC)c1OC` is -10.2%. With `O=C(Nc1ccccc1-c1ccccc1)c1cccs1`, the inhibition was 40% (active).

Turning to `O=C(NCCc1csc(-c2ccccc2)n1)c1ccccc1F`, the inhibition is 0.78%.

On to `O=[N+]([O-])c1cccc2ncccc12`, for which the inhibition was -1.14%. Consider `COc1ccc(NS(=O)(=O)c2ccc(N3CCOCC3)c(NC(=O)c3ccccc3Br)c2)cc1`, for which the inhibition is -3.92%. The figure for `O=C(NNc1cc(Cl)cc(Cl)c1)c1c(F)cccc1Cl` is 1.1%. As to `CCc1nc2sc(C(=O)O)c(N)c2c2c1CCCC2`, the inhibition is -8.59%. The figure for `Cc1ccc2c(N)c(C(=O)c3ccccc3)sc2n1` is 17.9%. The figure for `Cc1nc2ccccc2nc1N/N=C/c1ccc(O)cc1O` is -20.8%. For `O=C(NCC1CCCO1)/C(=C\c1ccco1)NC(=O)c1ccccc1` (stereo not given), the inhibition was -1.75%.

Consider `Cc1nc(N2CCCC2C(=O)O)c2oc3ccccc3c2n1` (stereo not given), for which the inhibition was -6.49%.

Regarding `O=C(c1cnn2ccccc12)N1CCc2ccccc21`, the inhibition is 68.7% (active). As to `O=C(O)C#Cc1cccc2ccccc12`, the inhibition is 42.9% (active). The figure for `COc1ccc(-c2noc(-c3ccc(C)cc3)n2)cc1` is -5.34%; for `O=C(c1cccc(C(=O)N2CCc3ccccc32)n1)N1CCc2ccccc21` it is -28.7%.

In the case of `CCc1c(C)nc2c(-c3ccccc3)c(C)nn2c1Nc1ccc(NC(C)=O)cc1`, the inhibition was -10.1%. The figure for `Cc1cccc(NC(=O)c2ccc([N+](=O)[O-])o2)c1` is -2.56%; for `C/C(=N\NC(=O)c1nc(C)cc(C)n1)c1ccccc1` it is -8.77%; for `COC(=O)c1nc(NC(=O)c2ccc(F)cc2)n[nH]1` it is 1.4%.

For `Cc1nc2sc(C(=O)c3ccccc3)c(N)c2c2c1CCCC2`, the inhibition is 44% (active).

With `CCCc1cc(-c2nc(-c3ccc(C)cc3)cs2)ccn1`, the inhibition is -10.9%. On to `Cc1[nH]n(C)c(=O)c1C(=O)c1c(-c2c(Cl)cccc2Cl)noc1C`, for which the inhibition is 5.65%.

With `COC(=O)c1ccc(NC(=O)c2ccco2)cc1`, the inhibition was -16.9%. As for `CSc1nc(-c2ccco2)nn1C(=O)CCc1ccccc1`, the inhibition is -9.9%. The figure for `O=C(Cc1ccccc1)N1N=C(c2ccncc2)CC1(O)C(F)(F)F` (stereo not given) is -2.66%.
